Source: publication PMC5540273 (PLoS ONE, 2017)

Experiments:
Details in all cases: concentration: 1 μM, replicates: in singlicate; n = 1
[1] = system: EIF2AK1
[2] = system: EPHA1
[3] = system: EPHA2
[4] = system: EPHA3
[5] = system: EPHA4
[6] = system: EPHA5
[7] = system: EPHA6
[8] = system: EPHA7
[9] = system: EPHA8
[10] = system: EPHB1
[11] = system: EPHB2
[12] = system: EPHB3
[13] = system: EPHB4
[14] = system: EPHB6
[15] = system: ERBB2
[16] = system: ERBB3
[17] = system: ERBB4
[18] = system: T1, ERK1
T1 construct: gene MAPK3

[19] = system: T2, ERK2
T2 construct: gene MAPK1

[20] = system: T3, ERK3
T3 construct: gene MAPK6
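Also: KINOMEscan kinase panel screen.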

Compound | %Inh [1] | %Inh [2] | %Inh [3] | %Inh [4] | %Inh [5] | %Inh [6] | %Inh [7] | %Inh [8] | %Inh [9] | %Inh [10] | %Inh [11] | %Inh [12] | %Inh [13] | %Inh [14] | %Inh [15] | %Inh [16] | %Inh [17] | %Inh [18] | %Inh [19] | %Inh [20]
CN1c2ccc(-c3ccc(C(=O)NCCO)cc3)cc2-c2[nH]ncc2S1(=O)=O | 0% | 11% | 27% | 14% | 14% | 19% | 22% | 3% | 0% | 7% | 20% | 18% | 23% | 54% | 8% | 0% | 10% | 10% | 11% | 5%
COc1ccc(Nc2nccc(N3CCC(NC(=O)c4cccc(NC(C)=O)c4)C3)n2)cc1 (stereo not shown) [GSK1379732] | 0% | 0% | 20% | 1% | 0% | 0% | 0% | 0% | 0% | 1% | 8% | 1% | 11% | 16% | 52% | 30% | 0% | 0% | 0% | 5%
O=c1cc(N2CCOCC2)nc2n(Cc3cccc(Cl)c3)ccn12 [GSK2296823] | 7% | 17% | 14% | 82% | 20% | 0% | 19% | 7% | 17% | 8% | 0% | 15% | 9% | 56% | 0% | 0% | 100% | 0% | 0% | 0%
FC(F)(F)c1cc(Nc2nccc(-c3c(-c4ccc(Cl)cc4)nn4ncccc34)n2)ccc1Cl [GW829351] | 0% | 0% | 0% | 0% | 4% | 0% | 0% | 0% | 3% | 0% | 0% | 0% | 0% | 0% | 0% | 0% | 45% | 0% | 0% | 0%
Clc1cccc(-c2nc(Nc3ccncc3)c3ccccc3n2)c1 [GW873004] | 0% | 100% | 38% | 0% | 5% | 0% | 0% | 15% | 18% | 19% | 2% | 0% | 45% | 0% | 38% | 46% | 0% | 1% | 12% | 0%
NC(=O)c1sc(-n2cnc3ccccc32)cc1OCc1ccccc1F [GSK1024306] | 0% | 2% | 0% | 5% | 0% | 0% | 0% | 0% | 19% | 0% | 0% | 1% | 0% | 8% | 47% | 18% | 25% | 0% | 0% | 0%
Fc1cccc(COc2ccc(Nc3ncnc4cc[nH]c34)cc2Cl)c1 | 23% | 2% | 15% | 0% | 18% | 20% | 7% | 4% | 1% | 9% | 20% | 0% | 22% | 19% | 100% | 11% | 83% | 8% | 24% | 22%
Cc1cc(N2CCC(NS(=O)(=O)c3ccc(F)cc3)CC2)nc(Nc2cccc(C#N)c2)n1.O=C(O)C(F)(F)F [GSK1653537] | 0% | 1% | 0% | 0% | 7% | 0% | 5% | 6% | 19% | 15% | 0% | 1% | 13% | 8% | 13% | 0% | 0% | 0% | 0% | 7%
COC(=O)c1cccc(NC(=O)NCCNc2ccnc(Nc3ccc(F)cc3)n2)c1 [GSK1379883] | 0% | 5% | 32% | 0% | 7% | 0% | 20% | 3% | 9% | 4% | 0% | 21% | 6% | 4% | 14% | 15% | 28% | 0% | 11% | 0%
CS(=O)(=O)CCNCc1ccc(-c2ccc3ncnc(Nc4ccc(OCc5ccccc5)c(Cl)c4)c3c2)o1.Cl [GW574783] | 0% | 3% | 1% | 0% | 13% | 0% | 15% | 0% | 8% | 3% | 0% | 18% | 8% | 28% | 100% | 69% | 90.8% | 4% | 0% | 0%
Cl.O=S(=O)(c1cccc(F)c1)c1ccc(Nc2ncnc3cc(Br)sc23)cc1Cl [GSK306886] | 0% | 9% | 9% | 14% | 19% | 0% | 16% | 2% | 2% | 10% | 42% | 19% | 17% | 0% | 98.7% | 0% | 43% | 0% | 0% | 10%
